B1: ZNF484, Q5JVG2 (peptide)
chain: EVEASMPQLWAGDSEG
B2: TDRD5, Q8NAT2 (peptide)
chain: GMPALESVTIGDDIWD
B3: KMT2A, Q03164 (peptide)
chain: AVFPDDMPTLSALPWE
B4: NSD1, Q96L73 (peptide)
chain: MPVLESSSWPASKGLG
B5: CBFA2T2, O43439 (peptide)
chain: QFHPTPPPLQHYTLED
B6: DENND3, A2RUS2 (peptide)
chain: MVVSMPNLQDIAMPEL

Biological target: ZMYND11 480-602, Q15326
Sequence (Q15326 480-602): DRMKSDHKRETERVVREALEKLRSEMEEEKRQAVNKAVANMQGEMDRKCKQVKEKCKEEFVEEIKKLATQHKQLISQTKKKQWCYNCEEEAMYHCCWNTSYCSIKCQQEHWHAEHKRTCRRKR

| Binder | selected by phage display |
| --- | --- |
| B1 | confidence 2 (active) |
| B2 | confidence 2 (active) |
| B3 | confidence 3 (active) |
| B4 | confidence 3 (active) |
| B5 | confidence 2 (active) |
| B6 | confidence 3 (active) |

Source: PMC8769072, “Proteome‐scale mapping of binding sites in the unstructured regions of the human proteome” (Molecular Systems Biology, 2022)
